Measured values as given in the supplement of paper PMC3342239.
Structures can show the parent of a compound that is named as a salt.

Test system: Saccharomyces cerevisiae
Assay: fraction of cells in G1 phase (DNA content, flow cytometry); higher = more cells with unreplicated DNA (G1 delay)
Details: temperature: 30 C; YPD; JTY2953 pdr5 snq2 (sensitized); drug added to: cultures diluted from stationary phase; 6-7 h
How it was run: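 Library drugs were added to S. cerevisiae in YPD at 30°C, with fixation after 6–7 h for sensitized JTY2953 diluted 1∶200 from overnight and given a final 20 µg/ml, 6 h for dividing JTY2953, and 4.33 h for BY4741. Ethanol-fixed cells stained with SYTOX Green were read by flow cytometry, 10,000 events each. The G1 fraction is the ratio of the Dean-Jett-Fox G1 peak area to the G1 plus G2/M areas.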

| Structure (SMILES) | fraction of cells in G1 phase |
| --- | --- |
| OCCOCCN1CCN(C2=Nc3ccccc3Sc3ccccc32)CC1 [Quetiapine fumarate] (22.6473 µM) | 0.499 |
| CC(=O)[C@@]1(O)CC[C@H]2[C@@H]3CCC4=CC(=O)CC[C@]4(C)[C@H]3CC[C@@]21C [17- hydroxyprogesterone] (60.5196 µM) | 0.515 |
| O=C1CN2Cc3c(ccc(Cl)c3Cl)N=C2N1 [Anagrelide] (78.0967 µM) | 0.469 |
| NCCCC(O)(P(=O)(O)O)P(=O)(O)O [Alendronate] (80.6158 µM) | 0.456 |
| CCC[S+]([O-])c1ccc2[nH]c(NC(=O)OC)nc2c1 (stereo unspecified) [Ricobendazole] (71.0895 µM) | 0.485 |
| O=C(O)C(=O)O.[NH-][C@@H]1CCCC[C@H]1[NH-].[Pt+2] [Oxaliplatin] (50.3396 µM) | 0.493 |
| CC12CC3CC(C)(C1)CC(N)(C3)C2 [Memantine HCl] (111.54 µM) | 0.532 |
| CCCCNC(=O)NS(=O)(=O)c1ccc(C)cc1 [Tolbutamide] (73.9774 µM) | 0.505 |
| N=c1nc(N2CCCCC2)cc(N)n1O [Minoxidil] (95.5782 µM) | 0.522 |
| CN(C)c1ccc(O)c2c1C[C@H]1C[C@H]3[C@H](N(C)C)C(=O)C(C(N)=O)=C(O)[C@@]3(O)C(=O)C1=C2O [Minocycline HCl] (43.717 µM) | 0.51 |
| CN[C@@H]1[C@@H](O[C@H]2O[C@H](CO)[C@@H](N)[C@H](O)[C@H]2O)OC2C[C@@H](N)[C@@H](O[C@H]3[C@H](O)[C@@H](O)[C@H](N)C[C@@H]3N)OC2[C@@H]1O (stereo partly specified) [Apramycin] (37.0653 µM) | 0.449 |
